An excerpt weighted towards active compounds, which were near 6.6% of everything screened.
KB-V1 cytotox: KB-V1 MDR subline cytotoxicity | KB-V1 MDR cells viability, CellTiter-Glo, 72 h | Potency, µM (doses to about 46.1 µM), actives largely listed as cytotoxic | actives 3.4% (n = 400,000) | AID 1347076; further: on the % scale 0 is the no-effect control and ±100 the full control effect; nearly all actives have a fitted effect of over 60% in size
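Potencies derive from concentration-effect curves fitted to normalized luminescence (CellTiter-Glo) of KB-V1 cells treated for 72 h at 37 degrees C in phenol-red-free DMEM containing 10% FBS.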
HT1080 IDH1KD tx: HT-1080 IDH1 knockdown cell toxicity (counter line); HT-1080 IDH1 knockdown viability, ATP luminescence, 48 h; Potency, µM (titrated, usually from 46.1 µM), for inactives: at the top dose activity, negative = toxicity, usual class: cytotoxic; actives 2% (n = 360,000); AID 686971;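 further: 0% = DMSO wells and -100% = cell-free medium wells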
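% activity derives from luminescence (CellTiter-Glo), normalised to DMSO and no-cell wells. HT-1080-IDH1KD cells, 750/well, had 48 h compound exposure at 37 °C.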
HT1080-NT tox: kills 2HG-producing HT-1080-NT fibrosarcoma cells; Potency, µM (highest dose often 46.1 µM), without a hit: at the top dose activity, negative = less viability, actives largely listed as cytotoxic; HT-1080-NT fibrosarcoma viability, CellTiter-Glo ATP luminescence, 48 h; actives 1.6% (n = 360,000);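 further: NT is the 2HG producing partner of a matched IDH1 knockdown line; 0% = DMSO-treated cells and -100% = media-only wells without cells; nearly all actives have a fitted effect of over 55% in size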
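Read-out is CellTiter-Glo luminescence after 10 minutes at room temperature, following 48 hours' compound treatment of HT-1080-NT cells (750 cells/well, RPMI, 5% FBS, 37 degrees C).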
TGFb inhibitor: blocks TGF-b signaling. HepG2 CAGA-GFP TGF-b/SMAD3 reporter, GFP fluorescence, 18 h; TGF-beta stimulated, 500 pg/mL final. Potency, µM (top dose mostly 46.1 µM), without a hit: top-dose activity, negative = inhibition, hits mostly inhibitors. actives 1.2% (n = 410,000); further: on the % scale 0 is the no-effect control and ±100 the full control effect; nearly all actives have a fitted effect of over 65% in size
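Read-out: total well GFP (ex488/em500-530) summed from mean per-cell fluorescence. Cells: HEPG2 CAGA-GFP, 1% FBS DMEM, 18 h at 37 degrees C with 500 pg/mL final TGF-beta. Unstimulated wells served as the full-inhibition control; stimulated DMSO wells = 0%.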
HepG2 tox: counter-screen for TGF-b inhibitors: cytotoxicity in HepG2 cells; HepG2 CAGA-GFP viability, ATP luminescence, 18 h; Potency, µM (doses to about 46.1 µM), for inactives: top-dose activity change, negative = cytotoxicity, hits mostly cytotoxic; actives 0.76% (n = 410,000)
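CellTiter-Glo luminescence gave cytotoxicity after 18 hours at 37 degrees C. The cells were HepG2 CAGA-GFP in 1% FBS DMEM, stimulated with 500 pg/mL TGF-beta after compound addition. %Activity was normalised to no-cell wells (complete cell-killing) and DMSO (no toxicity), and curves were fitted and classified.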
KB-3-1 cytotox: KB-3-1 parental cell cytotoxicity; actives 1.4% (n = 400,000); KB-3-1 viability, CellTiter-Glo ATP luminescence, 72 h; Potency, µM (top dose mostly 46.1 µM), actives largely listed as cytotoxic; further: on the % scale 0 is the no-effect control and ±100 the full control effect; nearly all actives have a fitted effect of over 60% in size
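Cytotoxicity in the drug-sensitive parental line KB-3-1 was scored as loss of CellTiter-Glo luminescence following 72 h incubation with compound. Values come from curve fitting of normalized concentration-response data.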
* = called active by the depositor; i = inactive; ? = inconclusive; / = no result given; ! = a repeat was not active. The call rests on the fitted dose curve; in most records, active means well fitted curve in the direction sought with a large enough effect; inconclusive means small, poorly fitted or top-dose-only effect, or another doubt; inactive means no such curve, though single readings can be large; an effect the other way counts as inactive or inconclusive. Potency means the concentration at half of the fitted maximal effect.

SMILES | KB-V1 cytotox | HT1080 IDH1KD tx | HT1080-NT tox | TGFb inhibitor | HepG2 tox | KB-3-1 cytotox
COc1ccc(/C=N/NC(=O)c2ccccc2[N+](=O)[O-])cc1CN1CCc2cc(OC)c(OC)cc2C1C (centres undefined) | i | 0% | -7% | 11% | -1% | i
Cc1ccc(CCNC(=O)CCSCc2ccccc2Cl)cc1 | / | / | / | 0% | -9% | /
O=C(CN(Cc1ccc(Br)cc1)S(=O)(=O)c1ccccc1)NCc1cccnc1 | / | -7% | -8% | -1% | -7% | /
c1ccc(CN2CCN(CCOCCOc3cccc4ccccc34)CC2)cc1 | ? | ? | 16µM* | -5% | -17% | i
COc1ccc(CNC(=O)c2ccc(-c3nc(CSc4ccc(C)cc4)c(C)o3)cc2)c(OC)c1 | i | / | / | -8% | -14% | i
CCOc1ccccc1C(=O)N1CCCCC1CCN1CCOCC1 (centres undefined) | / | / | / | 0% | -11% | /
O=C(NC(CSC(=O)c1ccccc1)C(=O)O)OCc1ccccc1 (centres undefined) | i | 22% | 12% | ? | 2% | i
CCc1ccc(NS(=O)(=O)c2ccc3[nH]cc(C(=O)N4CCc5ccccc54)c(=O)c3c2)cc1 | ? | ? | ? | -24% | -8% | i
O=C(Nc1cccc(-c2nc3ccccc3[nH]2)c1)c1c(F)cccc1F | / | / | / | ? | -32% | /
CC1Cc2ccccc2N1C(=O)CSc1ccccc1 (centres undefined) | 16µM* | -3% | 13% | -21% | -9% | i
CCOC(=O)C1=C(CN(CC)Cc2ccccc2)NC(=O)NC1c1ccc(OC(C)C)cc1 (centres undefined) | ? | / | / | 14µM* | -32% | ?
O=C(N/N=C/c1cc(Cl)ccc1O)c1ccncc1 | ? | 4.1µM* | 6.5µM* | ? | 13µM* | ?
Cc1cccc(NC(=S)NCCC(c2ccccc2)c2ccccc2)c1 | ? | -8% | -2% | 11µM* | -22% | i
COc1cc(NC(=O)C(CC(C)C)N2Cc3ccccc3C2=O)cc(OC)c1 (centres undefined) | i | / | / | 0% | -16% | i
COc1ccc(/C=C2\SC(=S)N(CCC(=O)Nc3ccc(O)cc3)C2=O)cc1 | i | 0% | ? | 0% | 3% | i
CCCOc1ccc(C(=O)Nc2cccc(NC(=O)c3cccc(Cl)c3)c2)cc1 | i | / | / | -3% | 2% | ?
O=C(NCCc1ccccc1)c1nc2c(nnn2Cc2ccccc2Cl)c(=O)[nH]1 | 15µM* | ? | -5% | -20% | -18% | i
O=C(NCCc1csc(-c2ccc(C(F)(F)F)cc2)n1)c1ccc(F)c(F)c1 | 13µM* | / | / | 11µM* | -74% | 23µM*
O=C1CC(N2CCN(C/C=C/c3ccccc3)CC2)C(=O)N1Cc1ccc(N2CCCC2=O)cc1 (centres undefined) | 10µM* | -6% | -6% | -21% | -9% | ?
CS(=O)(=O)c1ccc(C(=O)OCC(=O)NC23CC4CC(CC(C4)C2)C3)cc1[N+](=O)[O-] | i | -22% | ? | ? | -99% | i
O=C1S/C(=C\c2ccc(N3CCOCC3)o2)C(=O)N1Cc1ccc(F)cc1 | i | 3.2µM* | 6.3µM* | -6% | -18% | i
O=C(NC1CCCC1)C(c1ccncc1)N(Cc1ccccc1)C(=O)Cc1cccs1 (centres undefined) | ? | -25% | 4% | 1% | -7% | i
O=C(COc1ccc(Br)cc1CNCCc1ccccc1)NCc1ccccc1 | i | ? | 21µM* | ? | 13µM* | i
COc1cc(C(=O)N2CCN(c3ccc(Nc4ccccc4)nn3)CC2)cc(OC)c1OC | / | / | / | -23% | -19% | /
O=C(Nc1nn(Cc2ccc(Cl)cc2)cc1Br)c1ccc(COc2ccccc2Cl)o1 | 16µM* | -20% | -13% | ? | -4% | ?
SMILES | KB-V1 cytotox | HT1080 IDH1KD tx | HT1080-NT tox | TGFb inhibitor | HepG2 tox | KB-3-1 cytotox
CCCOc1ccc(NC(=O)CC2C(=O)N(c3cccc(OC)c3)C(=O)N2CCc2ccncc2)cc1 (centres undefined) | / | / | / | -18% | -15% | /
O=C(CSc1nnc(-c2cccs2)n1-c1ccccc1)N1CCCc2ccccc21 | 16µM* | ? | -31% | 5% | -2% | i
CCn1c2ccccc2c2nnc(SCC(=O)Nc3ccccc3OC)nc21 | / | / | / | 0% | -2% | /
Cn1c(=O)c2c(nc(NCc3ccccc3)n2Cc2ccccc2)n(C)c1=O | i | / | / | -56% | -19% | i
Cc1cc(/C=N\NC(=O)CC(=O)NC2CCCCC2)c(C)n1-c1ccc(Cl)c(Cl)c1 | ? | ? | ? | ? | -37% | ?
COc1ccc(-c2nnn(CC(=O)N(CC(=O)NC3CCCC3)Cc3cccs3)n2)cc1OC | 12µM* | -18% | 4% | 10% | -4% | i
Cn1c(=O)n(C/C=C/c2ccccc2)c(=O)c2c1nc1n2CCN1c1ccccc1 | / | / | / | 1% | 13% | /
COc1ccc(C2=Nn3c(nnc3-c3ccccc3OC)SC2)cc1OCC1CC1 | i | / | / | ? | -22% | ?
CC1=Nc2cc(C(=O)NCCCOC(C)C)ccc2Sc2ccc(C)cc21 | 4.1µM* | 1µM* | 0.73µM* | ? | 1% | 2.9µM*
COc1ccccc1CCNC(C)CCc1ccc(O)cc1 (centres undefined) | i | -1% | 5% | 16% | -23% | i
COC(=O)[C@@]1(Cc2ccccc2)[C@@H]2C(=CC(=O)[C@H]2CC(=O)C(=O)N(C)C)CN1C(=O)c1ccccc1 | i | 21µM* | 16µM* | ? | -51% | 21µM*
CC(C)C(=O)NC(c1cccs1)c1cc([N+](=O)[O-])c2cccnc2c1O (centres undefined) | ? | 7.3µM* | ? | ? | -34% | ?
NS(=O)(=O)c1ccc(CNC(=O)c2ccc(Cl)c(S(=O)(=O)NCc3ccccc3)c2)cc1 | i | 0% | 9% | -1% | 4% | i
COC(=O)c1cc(C(=O)N2CCN(c3cccc(Cl)c3)CC2)cc([N+](=O)[O-])c1 | ? | 0.46µM* | 0.52µM* | -23% | 0% | 1µM*
COc1ccc(CNC(=O)C(c2ccc(C)o2)N(Cc2cccs2)C(=O)Cc2cccs2)cc1 (centres undefined) | 15µM* | -22% | ? | 0% | -16% | ?
O=C(Nc1ccc(F)cc1)c1nn(-c2ccccc2)c(=O)cc1Cl | ? | 21µM* | 18µM* | ? | -43% | 4.6µM*
CCOC(=O)C1=CCN(S(=O)(=O)c2ccccc2F)C1c1ccc(Cl)c(Cl)c1 (centres undefined) | i | ? | ? | ? | 1% | i
O=C(c1cccc([N+](=O)[O-])c1)N1CCN(c2cccc(Cl)c2)CC1 | 5.8µM* | ? | ? | -25% | 2% | 18µM*

Screening results: PubChem BioAssay, National Center for Advancing Translational Sciences (NCATS)
